A short description of test [1]: TOX21_p53_BLA_p2_viability: Viability Assessment in the Tox21 HCT-116 p53 Agonism Beta-lactamase Assay, Phase 2 (AID 2283591).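 Also: compound exposure lasted 16 h at 37 °C; actives lower the ATP signal meaning cytotoxicity.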 A digest of the protocol: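 HCT-116 p53-bla cells (4000/well) rested 5 h at 37C, then received compounds in DMSO (217-fold dilution) for 16 h at 37C, 5% CO2. After the CCF4 read, CellTiter-Glo was added; ATP luminescence was read after 30 min at room temperature.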

Test [2] concerns the target Cellular tumor antigen p53 (Homo sapiens) (UniProt P04637). Nature of the test: TOX21_p53_BLA_p2_ratio: Tox21 HCT-116 p53 Agonism Beta-lactamase Assay, Ratio, Phase 2 (AID 2283592). The method in brief:
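HCT116 p53-bla; 4000 cells/well; 5 h pre-incubation; cpd in DMSO, 217-fold dilution; 16 h 37C/5% CO2; CCF4-AM 2 h RT; Ex 405, Em 460/530 ratio; DMSO = baseline; positive fitting direction.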

Test [3] in a line: TOX21_p53_BLA_p3_viability: Viability Assessment in the Tox21 HCT-116 p53 Agonism Beta-lactamase Assay, Phase 3 (AID 2283593).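 Also: cells exposed to compound for 16 h before reading.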 A digest of the protocol:
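HCT-116 cells (4000/well) rested 5 h at 37C, then got DMSO compounds by pin tool (217-fold dilution) for 16 h at 37C, 5% CO2. After the bla read, CellTiter-Glo was added and luminescence read at 30 min, room temperature.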

In test [4] the target is Cellular tumor antigen p53 (Homo sapiens) (UniProt P04637). Nature of the test: TOX21_p53_BLA_p3_ratio: Tox21 HCT-116 p53 Agonism Beta-lactamase Assay, Ratio, Phase 3 (AID 2283596). The method in brief:
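HCT116 p53-bla cells (4000/well) given compound in DMSO (217-fold dilution) after 5 h, incubated 16 h at 37C. CCF4-AM substrate 2 h at room temperature; 460/530 nm emission ratio, gain fitted against DMSO.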

A short description of test [5]: TOX21_p53_BLA_p4_viability: Viability Assessment in the Tox21 HCT-116 p53 Agonism Beta-lactamase Assay, Phase 4 (AID 2283597).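 Also: hits lower the luminescence signal meaning cytotoxicity.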 The method in brief:
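Cells plated, 5 h pre-incubation; DMSO compounds pinned (217-fold dilution); 16 h, 37C/5% CO2; CCF4-AM 2 h RT; CellTiter-Glo 30 min RT; luminescence read.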

For test [6], the target named is Cellular tumor antigen p53 (Homo sapiens) (UniProt P04637). Nature of the test: TOX21_p53_BLA_p5_ratio: Tox21 HCT-116 p53 Agonism Beta-lactamase Assay, Ratio, Phase 5 (AID 2283599). A digest of the protocol: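 HCT-116 cells carrying a p53-inducible beta-lactamase reporter were seeded at 4000 cells/well and dosed after 5 h with compound in DMSO (217-fold dilution). After 16 h at 37C, CCF4-AM substrate was added for 2 h, and the 460/530 nm emission ratio was scored as gain-of-signal versus DMSO.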
Sequence of Cellular tumor antigen p53 (Homo sapiens) (P04637 whole entry, looked up): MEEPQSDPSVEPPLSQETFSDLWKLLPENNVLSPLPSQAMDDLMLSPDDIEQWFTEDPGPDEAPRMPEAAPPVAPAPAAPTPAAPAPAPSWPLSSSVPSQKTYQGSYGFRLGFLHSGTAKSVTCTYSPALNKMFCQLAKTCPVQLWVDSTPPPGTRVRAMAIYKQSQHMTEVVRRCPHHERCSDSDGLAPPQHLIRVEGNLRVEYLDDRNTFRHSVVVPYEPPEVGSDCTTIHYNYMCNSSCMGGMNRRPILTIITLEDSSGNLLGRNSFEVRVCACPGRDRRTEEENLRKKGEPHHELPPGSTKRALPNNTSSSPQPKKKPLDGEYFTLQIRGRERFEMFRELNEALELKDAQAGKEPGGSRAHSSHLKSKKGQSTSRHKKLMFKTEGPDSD

Test [7] shares this target. Nature of the test: TOX21_p53_BLA_p4_ratio: Tox21 HCT-116 p53 Agonism Beta-lactamase Assay, Ratio, Phase 4 (AID 2283601). The method in brief: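 HCT116 cells carrying an inducible beta-lactamase reporter were plated at 4000 cells/well, rested 5 h, then exposed to compounds in DMSO (217-fold dilution) for 16 h at 37C. CCF4-AM substrate was loaded 2 h at room temperature; 460/530 nm emission ratio scored gain-of-signal versus DMSO.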

Test [8] can be described thus: TOX21_p53_BLA_p5_viability: Viability Assessment in the Tox21 HCT-116 p53 Agonism Beta-lactamase Assay, Phase 5 (AID 2283600). A digest of the protocol: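 4000 cells/well; 5 h pre-incubation; DMSO compounds pin-transferred, 217-fold dilution; 16 h, 37C/5% CO2; CCF4-AM 2 h RT; CellTiter-Glo 30 min RT; luminescence.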
Test [9] deals with PGR (gene 5241) (UniProt P06401). Nature of the test: TOX21_PR_BLA_Followup_Agonist_ratio: Tox21 HEK293 Progesterone Receptor (PR) Agonism Beta-lactamase Follow-Up Assay, Ratio (AID 2283933). The method in brief: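 PR-UAS-bla HEK293T cells (GAL4-UAS beta-lactamase reporter) in medium with 2% charcoal-stripped FBS received compounds after 6 hr at 37C, then incubated 16 hr. LiveBLAzer FRET substrate added, 2 hr room temperature; cleaved/uncleaved (ch2/ch1) ratio fitted upward versus DMSO.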
Sequence of PGR (gene 5241) (P06401 whole entry, looked up, the tested form may be a part): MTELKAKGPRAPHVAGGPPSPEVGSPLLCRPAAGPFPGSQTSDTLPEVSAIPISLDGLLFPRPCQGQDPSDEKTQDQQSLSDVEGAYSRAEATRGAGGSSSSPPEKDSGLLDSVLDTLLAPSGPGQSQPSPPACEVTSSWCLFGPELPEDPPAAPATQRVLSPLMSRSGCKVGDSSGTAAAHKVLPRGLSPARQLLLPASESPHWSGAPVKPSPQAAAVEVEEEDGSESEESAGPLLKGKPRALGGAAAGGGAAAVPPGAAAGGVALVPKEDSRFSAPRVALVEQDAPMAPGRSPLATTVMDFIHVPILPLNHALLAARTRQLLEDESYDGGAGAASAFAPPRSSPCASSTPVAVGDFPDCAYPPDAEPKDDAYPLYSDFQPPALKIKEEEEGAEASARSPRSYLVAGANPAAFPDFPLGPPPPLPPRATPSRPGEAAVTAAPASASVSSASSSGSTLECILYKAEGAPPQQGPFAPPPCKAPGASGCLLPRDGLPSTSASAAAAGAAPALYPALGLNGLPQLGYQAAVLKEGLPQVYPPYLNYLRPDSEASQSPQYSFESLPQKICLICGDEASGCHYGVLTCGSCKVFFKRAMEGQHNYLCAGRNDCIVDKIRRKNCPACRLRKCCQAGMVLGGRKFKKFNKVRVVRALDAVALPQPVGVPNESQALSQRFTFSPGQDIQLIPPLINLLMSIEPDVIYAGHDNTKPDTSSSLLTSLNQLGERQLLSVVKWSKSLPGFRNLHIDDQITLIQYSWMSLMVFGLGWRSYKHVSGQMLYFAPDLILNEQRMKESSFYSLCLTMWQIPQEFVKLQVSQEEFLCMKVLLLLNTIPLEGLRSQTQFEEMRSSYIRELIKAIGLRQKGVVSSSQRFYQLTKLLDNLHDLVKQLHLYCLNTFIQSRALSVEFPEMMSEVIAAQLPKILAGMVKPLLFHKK

The target is the same in test [10]. Nature of the test: TOX21_PR_BLA_Followup_Antagonist_ratio: Tox21 HEK293 Progesterone Receptor (PR) Antagonism Beta-lactamase Follow-Up Assay, Ratio (AID 2283934). A digest of the protocol:
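PR-UAS-bla HEK293T cells in medium with 2% charcoal-stripped FBS were treated with compounds plus 1 nM (final) promegestone (R5020) for 16 hr at 37C. LiveBLAzer B/G FRET substrate was then added for 2 h at room temperature; signal is cleaved/uncleaved substrate ratio versus DMSO.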

Test [11] can be described thus: TOX21_PR_BLA_Followup_Agonist_viability: Viability Assessment in the Tox21 HEK293 Progesterone Receptor (PR) Agonism Beta-lactamase Follow-Up Assay (AID 2283935).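 Also: signal loss means lower viability so actives are cytotoxic.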 A digest of the protocol:
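PR-UAS-bla HEK293T cells in 2% charcoal-stripped FBS medium, compound added after 6 hr plating, 16 hr at 37C/5% CO2. After bla FRET read, CellTiter-Glo added; luminescence read after 30 min at room temperature; signal loss marks cytotoxicity.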

Test [12] in a line: TOX21_PR_BLA_Followup_Antagonist_viability: Viability Assessment in the Tox21 HEK293 Progesterone Receptor (PR) Antagonism Beta-lactamase Follow-Up Assay (AID 2283936).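 Also: hits lower the luminescence signal meaning cytotoxicity.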 The method in brief:
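PR-UAS-bla HEK293T cells (3,000/well, 2% charcoal-stripped FBS) given compound plus R5020 agonist, 16 h at 37C. CellTiter-Glo added after bla read, 30 min at room temperature; luminescence loss indicates cytotoxicity.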

In test [13] the target is PGR (gene 5241) (UniProt P06401). Nature of the test: TOX21_PR_LUC_Followup_Agonist: Tox21 HEK293 Progesterone Receptor (PR) Agonism Luciferase Follow-Up Assay (AID 2283937; active = hit-call score of the fitted dose curve at least 0.9, where 1 is the maximum; inactive = score below 0.9). A digest of the protocol:
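HEK293-PR-A-luc cells, pre-cultured 5 days in medium with 10% charcoal-stripped FBS, were seeded at 3,000 cells/well, rested 5 h at 37C, then exposed to compounds 16 h at 37C; luciferase read by ONE-Glo luminescence after 30 min.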

Test [14] shares this target. Nature of the test: TOX21_PR_LUC_Followup_Antagonist: Tox21 HEK293 Progesterone Receptor (PR) Antagonism Luciferase Follow-Up Assay (AID 2283938).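 Also: curve fitted upward as signal gain over DMSO baseline despite antagonist label.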 The method in brief:
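Cells are grown 5 days in charcoal-stripped-FBS assay medium, plated, left 5 h, then dosed with compound and incubated 16 h. ONE-Glo reagent is added and luminescence read after 30 min.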

Test [15] can be described thus: TOX21_PR_LUC_Followup_Antagonist_viability: Viability Assessment in the Tox21 HEK293 Progesterone Receptor (PR) Antagonism Luciferase Follow-Up Assay (AID 2283940). The method in brief:
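HEK293-PR-A-luc cells, precultured 5 days in assay medium with 10% charcoal-stripped FBS, were seeded at 3,000 cells/well, treated with compounds in DMSO for 16 h at 37C, and viability was read as cellular ATP by CellTiter-Glo luminescence.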

Test [16] can be described thus: TOX21_PR_LUC_Followup_Agonist_viability: Viability Assessment in the Tox21 HEK293 Progesterone Receptor (PR) Agonism Luciferase Follow-Up Assay (AID 2283941).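 Also: loss of signal means cytotoxicity so actives lower viability.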 A digest of the protocol: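 HEK293-PR-A-luc cells, pre-cultured 5 days in 10% charcoal-stripped FBS, were seeded at 3,000 cells/well, rested 5 h at 37C, then given compound in DMSO for 16 h at 37C. Cellular ATP was read by CellTiter-Glo luminescence; signal loss indicates cytotoxicity.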

The structures appear in SMILES notation. Records with an inconclusive call do not appear. Calls of active or inactive are those of the source. The calls were made as follows, unless noted: active = hit-call score of the fitted dose curve at least 0.9, where 1 is the maximum; inconclusive = response in the unintended direction; inactive = score below 0.9.

One may read the AC50 as the concentration giving half of the maximal activity seen.

Take `C[C@H]1CC[C@]2(NC1)O[C@H]1C[C@H]3[C@@H]4CC[C@H]5C[C@@H](O[C@@H]6O[C@H](CO)[C@H](O[C@@H]7O[C@H](CO)[C@@H](O)[C@H](O[C@@H]8OC[C@@H](O)[C@H](O)[C@H]8O)[C@H]7O[C@@H]7O[C@H](CO)[C@@H](O)[C@H](O)[C@H]7O)[C@H](O)[C@H]6O)CC[C@]5(C)[C@H]4CC[C@]3(C)[C@H]1[C@@H]2C`: the AC50 in test [1] was 4.84 µM (active); in test [2], 31.4 µM (active); in test [3] it was 5.23 µM (active); in test [4], 29.4 µM (active); in test [5] it was 4.05 µM (active); in test [6], 30.3 µM (active). In test [7], the AC50 is 24 µM (active).
`COc1ccc(CN2CCNCC2)c(OC)c1OC`: the outcome in [1], in test [2], in test [3], in test [4], in test [5] and in test [8] was inactive. Besides, the outcome in test [7] was inactive.
Regarding `Cc1cc(C(C)(C)c2cc(C)c(O)c(C)c2)cc(C)c1O`, the AC50 was 44.8 µM (active) in test [1]; 20.7 µM (active) in test [2]; 18.8 µM (active) in test [4]; 57.2 µM (active) in test [5]; 83.3 µM (active) in [8]. In [3], the call was inactive.
In the case of `Oc1cc(Cl)cc(Cl)c1`, the result in [1], in [3], in test [4], in [5] and in test [7] was inactive. Further, the AC50 in test [2] was 79 µM (active); in test [6] it was 85.2 µM (active).
Regarding `BrC(Br)C(Br)(Br)Br`, the molecule was classed as inactive in test [1], in test [2], in [3], in [4], in test [5] and in [6]. For the same molecule, in test [7], the outcome was inactive.
For `Nc1c(Br)cc([N+](=O)[O-])cc1[N+](=O)[O-]`, the outcome in test [1], in test [2], in test [3], in test [4], in [5] and in test [8] was inactive.
With `CCOP(=S)(OCC)Oc1cc(Cl)c(Br)cc1Cl`, the call in test [1], in [2], in [3], in test [4], in test [6] and in test [7] was inactive. Further, the result (with PGR (gene 5241) [9]; in test [11]; in [12]; with PGR (gene 5241) [13]; in test [15]; in test [16]) was inactive. For the same molecule, the figures for the half-maximal activity concentration (AC50) (in test [5]; with PGR (gene 5241) [10]; in the test with PGR (gene 5241) [14]) were 72.9 µM (active), 6.49 µM (active) and 5.76 µM (active), respectively.
In the case of `CCOP(=S)(OCC)SC(CCl)N1C(=O)c2ccccc2C1=O` (configuration not stated), the molecule was called inactive in test [1], in [2], in test [3], in test [4], in [5] and in [6]. For the same molecule, the outcome in test [7] was inactive.
Take `CC(C)(O)C(Cl)(Cl)Cl`: the molecule was classed as inactive in [1], in test [2], in test [3], in test [4] and in test [8].

For the origin of these results see PubChem BioAssay (EPA / NIEHS).
